Rows were chosen to be rich in hits. Some 7.6% of all compounds tested hit in one or more screens of this group.
CRE-bla Fsk = CRE-bla signaling modulation under forskolin stimulation. CHO CRE-bla reporter (cAMP response element driving beta-lactamase), forskolin EC10, beta-lactamase ratio. Potency, µM (highest dose often 38.2 µM), without a hit: at the top dose activity change, negative = inhibition, hits mostly activators. hit rate 2.5% among 71,000. AID 662; active means well fitted activation curve with a large enough effect in the signal ratio, with a control signal flat, not every such curve was filed as active; inconclusive means small, poorly fitted or top-dose-only effect, or effect the other way, or a change in a side signal; the % refers to the signal ratio; further: % of control where 0% means no effect
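Titrated compounds plus EC10 NKH 477 on CHO CRE-bla cells, 3 h, 37 °C. CCF4, 2 h RT. Ratio 460/530 nm → AC50.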
Tau fil binding = binds recombinant human tau filaments | P10636 | recombinant tau filaments, thioflavin S fluorescence, 15 h; filaments grown with octadecylsulfate alongside compound | Potency, µM (titrated, usually from 57.1 µM), inactives show at the highest dose activity change, negative = inhibition | hit rate 2% among 71,000 | AID 596;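 further: on the % scale 0 is the no-effect control and ±100 the full control effect; actives lower thioflavin S fluorescence by blocking filaments or displacing dye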
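ThS-based fibril read: tau 1 uM final, inducer ODS 30 uM final, 37 C for 15 h, ex 450/em 510 nm.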
TSHR ag = agonists of human thyroid stimulating hormone receptor. HEK293-CNG-TSHR cells (CNG channel as cAMP sensor), membrane potential dye, cAMP. Potency, µM (series often up to 57.1 µM), inactives show at the highest dose activation, usual class: activators. AID 926. P16473. hit rate 0.48% among 73,000; active means well fitted activation curve with a large enough effect in the main read-out, with a control signal flat, not every such curve was filed as active; inconclusive means small, poorly fitted or top-dose-only effect, or a change in a side signal; inactive means no such curve, though single readings can be large or run the other way; % of control where 0% means no effect;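 further: the control signal comes from parental cells without the receptor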
Target sequence (P16473 whole entry, looked up): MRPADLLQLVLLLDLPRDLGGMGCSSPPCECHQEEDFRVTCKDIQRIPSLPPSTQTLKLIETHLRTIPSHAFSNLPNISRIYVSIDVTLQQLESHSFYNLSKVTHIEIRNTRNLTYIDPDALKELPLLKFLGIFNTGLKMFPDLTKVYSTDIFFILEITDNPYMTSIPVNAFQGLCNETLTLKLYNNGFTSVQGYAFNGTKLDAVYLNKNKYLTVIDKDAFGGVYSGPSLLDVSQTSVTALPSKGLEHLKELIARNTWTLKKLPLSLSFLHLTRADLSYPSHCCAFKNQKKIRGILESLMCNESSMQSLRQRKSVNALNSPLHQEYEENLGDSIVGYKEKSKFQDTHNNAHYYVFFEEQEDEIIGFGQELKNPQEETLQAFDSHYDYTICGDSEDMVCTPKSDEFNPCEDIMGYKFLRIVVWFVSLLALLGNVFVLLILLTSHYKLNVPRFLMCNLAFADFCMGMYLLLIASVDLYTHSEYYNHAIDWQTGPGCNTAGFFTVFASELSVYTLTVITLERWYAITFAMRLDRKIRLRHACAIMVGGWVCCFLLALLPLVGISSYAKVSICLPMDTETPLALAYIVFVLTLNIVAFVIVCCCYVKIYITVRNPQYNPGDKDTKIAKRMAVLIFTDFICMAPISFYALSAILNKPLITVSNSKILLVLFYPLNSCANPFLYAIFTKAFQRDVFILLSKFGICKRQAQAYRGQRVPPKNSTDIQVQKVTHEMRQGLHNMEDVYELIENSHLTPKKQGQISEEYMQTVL
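cAMP rise detected as CNG-channel membrane depolarization by fluorescent dye (emission 590 nm), 30 min after compound, following 60 min dye loading containing 100 uM RO 20-1724 at room temperature. Cells: TSHR/CNG HEK 293, with parental CNG HEK 293 as control.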
HEK293 cAMP ctrl = raises cAMP in parental HEK293 cells, TSHR agonist counter-screen | Potency, µM (doses to about 57.1 µM), for inactives: at the highest dose activation, actives largely listed as activators | hit rate 2.5% among 73,000 | parental HEK293 CNG cAMP sensor, membrane potential fluorescence; further: % of control where 0% means no effect; nearly all actives have a fitted effect of over 55% in size
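Counterscreen for endogenous-receptor signalling: CNG-channel HEK 293 cells report cAMP rise by membrane depolarization. After 60 min dye equilibration with 100 uM RO 20-1724, compounds incubated 30 min before bottom-read fluorescence at 590 nm.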
ERK AVP block = inhibitors of vasopressin-stimulated ERK signaling pathway; AID 995; hit rate 0.99% among 72,000; HEK293-V1b, vasopressin-stimulated pERK AlphaScreen; Potency, µM (doses to about 57.5 µM), inactives show at the top dose activity, negative = inhibition, most hits filed as inhibitors; further: on the % scale 0 is the no-effect control and ±100 the full control effect; nearly all actives have a fitted effect of over 55% in size
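HEK293 cells stably expressing V1b receptor, seeded overnight in 1% FBS, were treated with compounds for 30 min at 37C, then stimulated 5 min with 25 nM vasopressin; phospho-ERK read by AlphaScreen SureFire after lysis.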
* marks the source's active call; other numbers are inactive results; ? = inconclusive; · = no result given; ! = a repeat was not active; [ ] = dose if it differs, or a comment. Unless noted, the call rests on the fitted dose curve; in most records, active means well fitted curve in the direction sought with a large enough effect; inconclusive means small, poorly fitted or top-dose-only effect, or another doubt; inactive means no such curve, though single readings can be large; an effect the other way counts as inactive or inconclusive. Potency means the concentration at half of the fitted maximal effect.

SMILES	CRE-bla Fsk	Tau fil binding	TSHR ag	HEK293 cAMP ctrl	ERK AVP block
Cc1ccccc1/C=C\C1=NCCN1	-2%	1%	0.13µM*	12%	-8%
CCNc1ncc2nc(-c3ccc(F)cc3)c(=O)n(C[C@H]3CCCO3)c2n1	2.5µM*	8%	4%	11%	-24%
CCCc1cc(=O)oc2cc3occ(C)c3cc12	?	63%	?	?	11%
CCn1nc(NC(=O)c2ccncc2)c2cc3ccccc3nc21	6.3µM*	-9%	-14%	27%	-24%
Clc1ccc(C(c2nnnn2C2CCCC2)N2CCSCC2)cc1 (stereo not given)	-6%	-7%	?	3.2µM*	4%
CN[C@H]1[C@@H](O[C@@H]2[C@H](O[C@@H]3[C@@H](O)[C@@H](O)[C@@H](N=C(N)N)[C@@H](O)[C@@H]3N=C(N)N)O[C@H](C)[C@@]2(O)C=O)O[C@@H](CO)[C@@H](O)[C@H]1O	0%[17.1 µM]	-11%[25.6 µM]	-2%[25.6 µM]	-3%[25.6 µM]	-9%[25.7 µM]
Cc1nn(-c2ccccc2)c2sc(C(=O)N3CCc4ccccc4C3)cc12	4µM*	49%	?	20µM*	-11%
Cc1nnc(SCC(=O)Nc2sccc2C(N)=O)n1Cc1ccccc1	?	-9%	-1%	-2%	14%
CC(C)(C)CC(C)(C)c1cc(O)c(O)c(CN2CCCCC2)c1	-11%[7.6 µM]	?	5%[11.4 µM]	2%[11.4 µM]	-18%[11.5 µM]
CC(C)[C@@H]1[C@H]2CC[C@H](C2)[C@H]1N	-9%	-4%	-19%	-19%	1%
CCOc1ccccc1NC(=O)CSc1ncnc2c1oc1ccccc12	0.63µM*	1%	?	25µM*	14%
Cc1sc(N)c(C(=O)c2cccc(C(F)(F)F)c2)c1C	10%	32µM*	-7%	0%	-17%
O=C(COc1ccc(Cl)cc1)Nc1ccccc1N1CCOCC1	5%	42%	?	16µM*	1%
COc1ccc(NC(=O)N2CCCC3(CCN(C(=O)c4ccncc4)CC3)C2)cc1	-7%	5%	3%	13%	-11%
O=S(=O)(Nc1cccc2ncccc12)c1cccs1	?	-3%	?	?	10%
Cc1cc2c(nc1C)CCCN2C[C@@H](O)CN1CCN(C)CC1	·	·	-2%[11.4 µM]	1%[11.4 µM]	15%[11.5 µM]
COc1ccccc1N1CCN(C(=O)c2cc3n(n2)C(C(F)(F)F)CC(c2ccco2)N3)CC1 (stereo not given)	-4%	-9%	-7%	-9%	-15%
CC(C)c1c(O)ccc2c1CCC1[C@@](C)(C=O)CCC[C@@]21C (stereo not given in full)	·	·	·	·	3%
O=C(c1cccc(C(=O)N2CCN(c3ccccc3F)CC2)c1)N1CCN(c2ccccc2F)CC1	?	-12%[11.4 µM]	4%[11.4 µM]	16%[11.4 µM]	16µM*
COc1cc(/C=N/NC(=O)c2cc(-c3ccccc3)n[nH]2)cc(OC)c1OC	·	·	-3%	7%	·
CS(=O)(=O)c1ccc(CNC(=O)[C@@H]2C[C@H]2[C@@H](NP(=O)(c2ccccc2)c2ccccc2)c2ccccc2)cc1	-15%	1%	?	?	-5%
Cc1ccc(-c2nn(C)c(=O)c3ccccc23)cc1S(=O)(=O)N1CCCC1	3.2µM*	27%	49%	18%	·
COc1ccc(-c2cc(C(F)(F)F)nc(NCc3ccco3)n2)cc1OC	2.5µM*	21%	?	10µM*	-11%
Cc1ccc(OCCCCn2ccnc2)c(Cl)c1	13%	52%	17%	12%	?
Cc1ccc2[nH]c(C(=O)O)c(-c3ccccc3)c2c1	?	0%	11%	-23%	-21%
SMILES	CRE-bla Fsk	Tau fil binding	TSHR ag	HEK293 cAMP ctrl	ERK AVP block
COc1ccc(Cl)cc1C(=O)Nc1ccccc1N1CCN(C(=O)C(C)C)CC1	13µM*	-12%	7%	16%	-23%
C[C@@H]1CCCN(C[C@@H](O)CN2CCCc3ccccc32)C1	-2%[7.6 µM]	0%[11.4 µM]	8%[11.4 µM]	20%[11.4 µM]	-18%[11.5 µM]
COC(=O)c1cc(-c2ccc(OC)c(OC)c2)on1	?	-1%	15%	10%	7.9µM*
C=CCN1C(=O)/C(=C2/Sc3ccccc3N2C)SC1=Nc1c(C)n[nH]c1C	1.6µM*	-6%	7%	-17%	-1%
CC(C#N)Sc1ncnc2sc3c(c12)CCC3 (stereo not given)	?	12%	?	25µM*	-68%
COc1ccc(NC(=O)c2ccc(-c3ccc(-c4noc(C)n4)cc3C)cc2)cc1N1CCN(C)CC1	-27%	-32%	?	?	13µM*!
COC(C(C)/C=C/CC(=O)OCCCc1ccccc1)C1CCCCC1 (stereo not given)	·	·	0%[11.4 µM]	11%[11.4 µM]	10%[11.5 µM]
CCC1CCCCN1C(=O)COC(=O)c1cc2ccccc2cc1O (stereo not given)	?	11%	?	32µM*	5%
O=C(c1ccccc1)c1ccc(OCC(O)CN2CCCCC2)cc1 (stereo not given)	-23%	6%	13%	3%	-5%
N#Cc1cccc(-c2cncnc2-n2ccnc2)c1	3%	14%	9%	8%	-6%
CCn1c(SCC(=O)c2ccc(Cl)cc2)nnc1-c1ccoc1C	-8%	0%	?	25µM*	?
O=C(NCc1ccco1)c1nc2nc(-c3cccs3)cc(C(F)(F)F)n2n1	15%	25µM*	-4%	-6%	-7%
CC(C)COC(=O)C(C#N)c1nc2ccccc2nc1N1CCN(Cc2ccccc2)CC1 (stereo not given)	21%	2µM*	5%	14%	-1%
CC(C)CN1CC2(CCN(C(=O)c3cnccn3)CC2)C1	-4%	7%	6%	-3%	10%
CC#CCN(CC#CC)S(=O)(=O)c1ccc(-n2cnnn2)c(OC)c1	5%	6%	?	13µM*	16%
Cc1nc2ccccc2c2oc(C(=O)NCCCN3CCCC3=O)cc12	?	6%	-8%	10%	?
Cc1nc2ccccc2n1-c1ccccc1	10%	18%	9%	13%	?
O=C(O)c1ccccc1NS(=O)(=O)c1ccc(F)c(Cl)c1	·	·	-5%	0%	·
Cc1nc(NCCO)c2nc(-c3ccccc3)n(CCCN(C)C)c2n1	0%	3%	9%	7%	14%
CSc1ccccc1NC(=O)c1onc(C)c1Cl	5%	7%	22%	16%	28%
Cc1ccc(-c2nnc3sc(C4COc5ccccc5O4)nn23)cc1 (stereo not given)	-2%	32%	?	25µM*	-4%
FC(F)(F)c1cc(-c2ccco2)nc(-n2nnc3ccccc32)n1	9%	-28%	?	25µM*	-4%
CC(C)[C@@H]1OC(=O)C=CC=CC=CC=CC=CC[C@@H](O)[C@H](C)[C@@H](O)C[C@H](O)C[C@H](O)C[C@H](O)C[C@H](O)C[C@H](O)C[C@H](O)C=C[C@@H]1C	4%[7.6 µM]	16%[11.4 µM]	-4%[11.4 µM]	-7%[11.4 µM]	·
CO/N=C(\C(=O)N[C@@H]1C(=O)N2C(C(=O)[O-])=C(C[N+]3(C)CCCC3)CS[C@@H]12)c1csc(N)n1	5%[17.1 µM]	-2%[25.6 µM]	-2%[25.6 µM]	-3%[25.6 µM]	11%[25.7 µM]
C[C@@H]1C=C[C@](Cc2ccccc2)(C(=O)NCCCNc2ncc(C(F)(F)F)cc2Cl)N1C(=O)c1ccccc1	?	49%	?	25µM*	-8%
Cc1cc(C)nc(Nc2ccc(N3CCOCC3)cc2)n1	8%	?	1%	1%	?

High-throughput results: PubChem, National Center for Advancing Translational Sciences (NCATS)
